Where “and” joins values, the source holds several entries; their conditions need not be identical. Equal entries are not always repeated. Results filed as inconclusive are left out. Calls of active or inactive are those of the source. Rule for the calls: active = hit-call score of the fitted dose curve at least 0.9, where 1 is the maximum; inconclusive = response in the unintended direction; inactive = score below 0.9.
Each compound was assayed against Cellular tumor antigen p53 (Homo sapiens) (UniProt P04637) (assay: TOX21_p53_BLA_p5_ratio: Tox21 HCT-116 p53 Agonism Beta-lactamase Assay, Ratio, Phase 5 (AID 2283599)).
Cellular tumor antigen p53 (Homo sapiens), sequence (P04637 whole entry, looked up): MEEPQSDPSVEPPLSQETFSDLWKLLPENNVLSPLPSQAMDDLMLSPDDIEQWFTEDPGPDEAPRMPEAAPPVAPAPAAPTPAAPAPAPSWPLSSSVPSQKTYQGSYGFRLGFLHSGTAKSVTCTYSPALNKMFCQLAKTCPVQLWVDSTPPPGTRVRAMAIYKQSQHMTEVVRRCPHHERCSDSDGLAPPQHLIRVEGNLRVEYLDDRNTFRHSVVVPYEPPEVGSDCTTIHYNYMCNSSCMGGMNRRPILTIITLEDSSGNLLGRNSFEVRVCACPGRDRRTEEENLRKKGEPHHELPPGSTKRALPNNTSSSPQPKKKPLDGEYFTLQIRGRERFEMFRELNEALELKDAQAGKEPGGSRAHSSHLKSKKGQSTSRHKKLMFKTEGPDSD
How it was run: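 Beta-lactamase reporter ratio (blue 460 nm over green 530 nm, 405 nm excitation) after 2 h CCF4-AM loading, in HCT-116 cells exposed 16 h at 37 C to compounds pinned at 217-fold dilution. Increases relative to DMSO baseline scored.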

SMILES | outcome | AC50
CCC[C@@]1(CCc2ccccc2)CC(O)=C([C@H](CC)c2cccc(NS(=O)(=O)c3ccc(C(F)(F)F)cn3)c2)C(=O)O1 | inactive | –
COc1cc2c(Nc3ccc(Br)cc3F)ncnc2cc1OCC1CCN(C)CC1 | inactive | –
CO[C@@H]1[C@H](OC(=O)/C=C/C=C/C=C/C=C/C(=O)O)CC[C@]2(CO2)[C@H]1[C@@]1(C)O[C@@H]1CC=C(C)C | inactive | –
NC(N)=NCc1cccc(I)c1 | inactive | –
Nc1c2ccccc2nc2ccccc12 | – | 3.58 µM (active) and 3.94 µM (active)
Clc1cccc(Cl)c1NC1=NCCN1 | inactive | –
CCCC(=O)O[C@]1(C(=O)CCl)[C@@H](C)C[C@H]2[C@@H]3CCC4=CC(=O)C=C[C@]4(C)[C@@]3(F)C(=O)C[C@@]21C | inactive | –
CCCCCCNC(=O)n1cc(F)c(=O)[nH]c1=O | – | 2.87 µM (active)
CO[C@H]1C[C@@H]2CC[C@@H](C)[C@@](O)(O2)C(=O)C(=O)N2CCCC[C@H]2C(=O)O[C@H]([C@H](C)C[C@@H]2CC[C@@H](OCCO)[C@H](OC)C2)CC(=O)[C@H](C)/C=C(\C)[C@@H](O)[C@@H](OC)C(=O)[C@H](C)C[C@H](C)\C=C/C=C/C=C/1C | – | 21.9 µM (active)
Cc1nc(Nc2ncc(C(=O)Nc3c(C)cccc3Cl)s2)cc(N2CCN(CCO)CC2)n1 | – | 32.7 µM (active)
Cc1c(O)cccc1C(=O)N[C@@H](CSc1ccccc1)[C@H](O)CN1C[C@H]2CCCC[C@H]2C[C@H]1C(=O)NC(C)(C)C | – | 66.8 µM (active) and 35.3 µM (active)
CC(=O)NCCCS(=O)(=O)O | inactive | –
O=C1Cc2cc(CCN3CCN(c4nsc5ccccc45)CC3)c(Cl)cc2N1 | inactive | –
C1=CCC(c2ccccc2)CC1 (centres undefined) | inactive | –
CN(C)CCOC(=O)COc1ccc(Cl)cc1 | inactive | –
O=C1C(=O)c2ncccc2-c2cccnc21 | – | 0.599 µM (active)
CC1(C)S[C@@H]2[C@H](NC(=O)[C@H](N)c3ccc(O)cc3)C(=O)N2[C@H]1C(=O)O | inactive | –
CC1(C)N=C(N)N=C(N)N1c1ccc(Cl)cc1 | inactive | –
CCCCC(=O)O[C@]1(C(=O)CO)[C@@H](C)C[C@H]2[C@@H]3CCC4=CC(=O)C=C[C@]4(C)[C@@]3(F)[C@@H](O)C[C@@]21C | inactive | –
NNc1nncc2ccccc12 | inactive | –

SMILES | outcome | AC50
COC(=O)Nc1nc2ccc(Sc3ccccc3)cc2[nH]1 | – | 161 nM (active) and 97.3 nM (active)
C#CCC(Cc1cnc2nc(N)nc(N)c2n1)c1ccc(C(=O)N[C@@H](CCC(=O)O)C(=O)O)cc1 (some centres undefined) | – | 1.13 µM (active)
O=C(O)CN(CCN(CC(=O)O)CC(=O)O)CC(=O)O | inactive | –
CNC(=O)c1cc(Oc2ccc(NC(=O)Nc3ccc(Cl)c(C(F)(F)F)c3)cc2)ccn1 | – | 6.76 µM (active)
O=c1[nH]c(=O)n([C@H]2C[C@H](O)[C@@H](CO)O2)cc1F | – | 1.8 µM (active)
O=C(Nc1ccc(Cl)c(Cl)c1)C1CC1 | inactive | –
Cc1nc2ccccc2n1Cc1ccc(Cl)cc1 | inactive | –
Cc1nc2sccn2c(=O)c1CCN1CCC(=C(c2ccc(F)cc2)c2ccc(F)cc2)CC1 | inactive | –
C[n+]1c2cc(N)ccc2cc2ccc(N)cc21 (tested in a mixture with another compound) | – | 9.47 µM (active)
CCOC(=O)n1ccn(C)c1=S | inactive | –
COc1cc(C)c(/C=C/C(C)=C/C=C/C(C)=C/C(=O)O)c(C)c1C | – | 36 µM (active)
CC1(C)[C@@H](O[C@H]2O[C@H](C(=O)O)[C@@H](O)[C@H](O)[C@H]2O[C@@H]2O[C@H](C(=O)O)[C@@H](O)[C@H](O)[C@H]2O)CC[C@]2(C)[C@H]3C(=O)C=C4[C@@H]5C[C@@](C)(C(=O)O)CC[C@]5(C)CC[C@@]4(C)[C@]3(C)CC[C@@H]12 | inactive | –
CC[C@@]1(O)C(=O)OCc2c1cc1n(c2=O)Cc2cc3c(CN(C)C)c(O)ccc3nc2-1 | – | 0.692 µM (active)
COc1ccc(Cl)cc1C(=O)NCCc1ccc(S(=O)(=O)NC(=O)NC2CCCCC2)cc1 | inactive | –
CC(C)(C)CC(C)(C)c1ccc(O)c(Cc2ccc(Cl)cc2Cl)c1 | – | 28.1 µM (active)
O=C(O)c1cccc(-c2noc(-c3ccccc3F)n2)c1 | inactive | –
Oc1c(I)cc(I)c2cccnc12 | inactive | –
Cc1cc(Nc2ccccc2C(=O)O)ccc1Cl | – | 17.4 µM (active)
CC(C)=CCC1=C(O)c2ccccc2C(=O)C1=O | – | 1.74 µM (active)
